Only some compounds are listed: those with a hit (about 2% of all), similar ones and a draw of the others.
CHO-K1 Ca ag – M1 agonist counterscreen hit in parental CHO-K1 cells | Fluo-8 calcium fluorescence; scaled to maximal ATP response, vehicle zero | activation, % at 3 µM | 360,000 tested, 0.48% active | AID 602248; in the data active = activation above about 15%;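 note: untransfected CHO-K1 host cells lacking M1 receptor as counterscreen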
CHRM4 agonist – agonists of human muscarinic M4 receptor (CHRM4); 360,000 tested, 0.14% active; activation, % at 3 µM; CHO-K1 hM4/Gqi5, Fluo-8 calcium fluorescence; vehicle 0%, full acetylcholine response 100%; P08173;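 active = activation above the run mean over all test wells plus 3 SD, cut at about 32% in these data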;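 note: peak over basal fluorescence ratio per well then scaled between controls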
Target sequence (P08173 whole entry, looked up): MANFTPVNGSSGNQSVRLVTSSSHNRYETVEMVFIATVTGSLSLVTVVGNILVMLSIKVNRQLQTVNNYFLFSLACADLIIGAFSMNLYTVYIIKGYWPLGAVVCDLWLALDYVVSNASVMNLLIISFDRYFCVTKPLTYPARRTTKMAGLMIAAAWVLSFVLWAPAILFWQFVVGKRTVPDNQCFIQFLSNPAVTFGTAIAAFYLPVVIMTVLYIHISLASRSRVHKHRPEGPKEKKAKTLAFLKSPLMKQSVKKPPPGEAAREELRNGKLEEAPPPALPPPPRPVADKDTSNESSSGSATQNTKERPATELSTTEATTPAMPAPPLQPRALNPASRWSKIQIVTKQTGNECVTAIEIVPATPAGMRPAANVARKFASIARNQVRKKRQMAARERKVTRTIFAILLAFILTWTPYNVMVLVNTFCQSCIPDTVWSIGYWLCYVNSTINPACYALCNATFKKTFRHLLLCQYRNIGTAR
CHRM4 antagonist – CHRM4 antagonism in calcium assay; P08173; CHO-hM4 cells, ACh EC80, Fluo-8 calcium fluorescence; inhibition, % at 3 µM; 360,000 tested, 0.73% active; AID 624125;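 active = inhibition above its plate's cutoff, the mean inhibition of sample wells plus 3 SD, cut at about 27% in these data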
CHO-K1 Ca PAM – M1 PAM counterscreen hit in parental CHO-K1 cells; ATP EC20, Fluo-8 calcium fluorescence; 0% at ATP EC20, 100% at ATP max; activation, % at 3 µM; 360,000 tested, 0.02% active; AID 602247;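 active = activation above the run cutoff, the mean activation of all test compounds plus 3 SD, cut at about 40% in these data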;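 note: peak over basal fluorescence ratio in a 140 s read after ATP addition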
CHRM4 PAM – CHRM4 positive allosteric modulation | P08173 | CHO-K1 hM4/Gqi5, Fluo-8 calcium fluorescence, ACh EC20; 0% = ACh EC20, 100% = maximal ACh | activation, % at 3 µM | 360,000 tested, 0.4% active;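 active = activation above its plate's cutoff, the mean activation of sample wells plus 3 SD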
CHO-K1 Ca antag – M1 antagonist counterscreen hit in parental CHO-K1 cells | 360,000 tested, 0.6% active | ATP-induced calcium, Fluo-8 fluorescence | AID 602250 | inhibition, % at 3 µM;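 active = inhibition above a per-plate cutoff, the plate's mean sample inhibition plus 3 SD, cut at about 24% in these data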
Of the large screens only hits and unclear results are named; the others gave an inactive call; ! = not confirmed by another sample.

CC1CCCN(C(C(=O)NC2CCCCC2)c2cc3c(cc2[N+](=O)[O-])OCO3)C1 (centres undefined)	CHRM4 PAM 25
CC1=C/C(=N\NC(=S)NCc2ccccc2)CC1	none
NCC(c1ccccc1Cl)c1c[nH]c2ccccc12 (centres undefined)	none
COc1ccc(NS(=O)(=O)c2ccc3c(c2)N(C(C)=O)CCS3)cc1	CHO-K1 Ca ag 16.9
O=C(/C=C/c1ccc(F)cc1)NC(=S)NNC(=O)c1cnccn1	CHRM4 antagonist 30.0
CN(C)c1cccc(NC(=O)C2(C)Cc3c(-c4cccnc4)ccnc3O2)c1 (centres undefined)	none
CCOc1ncccc1C(=O)NNC(=O)c1csc(N2CCOCC2)n1	none
O=C1C=CC(=O)N1c1cccc(-c2ccccc2)c1	CHRM4 antagonist 42
O=C(CNC(=O)c1ccc(Br)o1)Nc1cccc(S(=O)(=O)N2CCOCC2)c1	none
CCOc1ccc2[nH]c3c(NCCCOC)ncnc3c2c1	none
C/C(CS(=O)(=O)c1ccc(Cl)cc1)=N/NC(N)=S	CHRM4 PAM 19.7
CCCn1c(SCC(=O)Nc2cccc(F)c2)nc(O)cc1=O	CHRM4 agonist 41.1, CHRM4 antagonist 26.8
CN1CCC(=NNc2ncnc3sc4c(c23)CCCC4)CC1	CHO-K1 Ca antag 27
CCCCOC(=O)Cn1c(=O)n(CC(=O)OCCCC)c2ccccc21	none
COc1ccc(C(C(=O)NC2CCCC2)N(C(=O)c2ccoc2C)c2ccc(C)c(C)c2)cc1 (centres undefined)	CHO-K1 Ca antag 24.7
Cc1ccc([N+](=O)[O-])c(OCCN2CCc3ccccc3C2)c1	none
Cc1cnc(CNC(=O)c2ccc3oc(Cc4ccc(Cl)cc4)nc3c2)cn1	none
CC(=O)Nc1c(O)nc(SCC(=O)Nc2cccc(C)c2)[nH]c1=O	CHRM4 PAM 42
c1ccc(CCNc2ncnc3ccccc23)cc1	CHO-K1 Ca antag 32.3
CCCCNc1c(-c2ccc(-c3cccc(Cl)c3)cc2)nc2ccccn12	none
CC(=O)Oc1ccc2c(C)cc(=O)[nH]c2c1	CHO-K1 Ca antag 25.9
Cc1ccc2oc(=O)c3cc(C(=O)NCCCN4CCN(C)CC4)sc3c2c1	CHO-K1 Ca antag 54
CS(=O)CSc1nc2c(cc1C#N)CCCC2 (centres undefined)	CHRM4 antagonist 57.5
Cc1ccc(S(=O)(=O)N2CCN(C)CC2)cc1C	none
Cc1ccc(-c2nc3ncccc3o2)cc1NC(=O)c1cc2ccccc2o1	none
O=S(=O)(NCCCCCNS(=O)(=O)c1ccccc1)c1ccccc1	CHO-K1 Ca antag 24.1
COc1ccc(-c2cc(C3CCN(c4ccc(C(C)=O)cc4[N+](=O)[O-])CC3)[nH]n2)cc1	none
O=C(c1ccccc1)N1CCN=C1SCc1ccc([N+](=O)[O-])cc1	CHRM4 antagonist 29
O=C1C=C(NC(=O)Nc2ccc(Cl)c(Cl)c2)CCC1	CHO-K1 Ca antag 30
Cc1ccc2nc(N(CCCN(C)C)C(=O)c3cc(-c4cccs4)nc4ccccc34)sc2c1	none
CC1=CC(C)(C)NC(=S)N1CCO	none
COC(=O)c1cccc(NC(=S)Nc2cc(Cl)ccc2OC)c1	none
Cc1ccc(C)c(S(=O)(=O)N2CCC(c3nc4c(nnn4Cc4ccc5c(c4)OCCO5)c(=O)[nH]3)CC2)c1	CHRM4 antagonist 42
O=C(C[C@H]1C/C=C\C[C@H](Cc2ccc(F)cc2)C(=O)O[C@@H](c2ccccc2)CNC1=O)N[C@H](CO)Cc1ccccc1	CHRM4 agonist 39.4
CCc1nn(CCCC(=O)NCc2ccccc2C)c(=O)c2cc3occc3n12	none
CC(=O)c1cccc(-c2ccnc3c2CC(C(=O)Nc2cccc(OC(F)(F)F)c2)O3)c1 (centres undefined)	none
CC(=O)N1CCN(S(=O)(=O)c2cccc(C(=O)Nc3ccccc3N3CCCC3)c2)CC1	none
Cc1cc(Cl)ccc1OCC(=O)NCc1ccncc1	none
Cc1cc(C)c2c(N)c(C(=O)NCc3ccco3)sc2n1	CHRM4 PAM 50.0

High-throughput results (PubChem)
